Where “and” joins values, the source holds several entries; their conditions need not be identical. Equal values may be shown once. The campaign covered roughly 5,500 compounds. About 2,000 (36%) were called active. Another 18% or so got no clear call; they are omitted. Cut-off read from the data, not from the text of the source: active = normalized growth mostly below about 0.91 (no sharp cut-off); inconclusive = no clear call, values can overlap the other calls; inactive = mostly above about 0.92. The list shows a part of the results.
Test: chemical genetic growth profiling, strain panel (AID 1159580);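 note: tested at 20 µM; growth read once vehicle control cultures reached saturation at 30 °C; 1 = growth at the plate median or of vehicle wells; lower values mean less growth of the strain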
Details: S. cerevisiae deletion strains, growth OD

Measured: normalized growth

C=C[C@@](C)(O)CCC1C(=C)C[C@H](OC(C)=O)C2C(C)(C)CCCC12C (stereo partly specified)
inactive: locus YAL013W, strain DEP1, stronger effect = lower value 1.01 | locus YAL021C, strain ccr4, stronger effect = lower value 1.03 | locus YAL026C, strain drs2, stronger effect = lower value 1.03 | locus YAL030W, strain snc1, stronger effect = lower value 1.04 | locus YBL061C, strain skt5, stronger effect = lower value 1.03 | locus YBR009C, strain hhf1, stronger effect = lower value 1 | locus YBR021W, strain FUR4, stronger effect = lower value 0.963 | locus YBR023C, strain chs3, stronger effect = lower value 1.02 | locus YBR171W, strain sec66, stronger effect = lower value 1.01 | locus YBR229C, strain ROT2, stronger effect = lower value 0.972 | locus YBR231C, strain swc5, stronger effect = lower value 1.05 | locus YBR279W, strain paf1, stronger effect = lower value 1.02 | locus YCL011C, strain gbp2, stronger effect = lower value 1.01 | locus YCL016C, strain dcc1, stronger effect = lower value 1.01 | locus YCL029C, strain bik1, stronger effect = lower value 0.981 | locus YCL061C, strain MRC1, stronger effect = lower value 1.01 | locus YCL069W, strain vba3, stronger effect = lower value 1.03 | locus YCR088W, strain abp1, stronger effect = lower value 1.04 | locus YDL005C, strain med2, stronger effect = lower value 1.04 | locus YDL035C, strain GPR1, stronger effect = lower value 0.961 | locus YDL040C, strain nat1, stronger effect = lower value 1.03 | locus YDL074C, strain BRE1, stronger effect = lower value 0.956 | locus YDL101C, strain DUN1, stronger effect = lower value 1.01 | locus YDL185W, strain tfp1, stronger effect = lower value 0.952 | locus YDL192W, strain arf1, stronger effect = lower value 0.976 | locus YDR001C, strain nth1, stronger effect = lower value 1.03 | locus YDR069C, strain doa4, stronger effect = lower value 1.07 | locus YDR101C, strain arx1, stronger effect = lower value 0.977 | locus YDR137W, strain rgp1, stronger effect = lower value 0.99 | locus YDR150W, strain NUM1, stronger effect = lower value 1.07 | locus YDR159W, strain sac3, stronger effect = lower value 1.02 | locus YDR162C, strain NBP2, stronger effect = lower value 0.965 | locus YDR195W, strain ref2 1.06 | locus YDR297W, strain sur2, stronger effect = lower value 1.05 | locus YDR318W, strain mcm21, stronger effect = lower value 1.01 | locus YDR334W, strain swr1, stronger effect = lower value 1.04 | locus YDR335W, strain msn5, stronger effect = lower value 1.03 | locus YDR388W, stronger effect = lower value 1 | locus YDR502C, strain sam2, stronger effect = lower value 1.03 | locus YEL003W, strain gim4, stronger effect = lower value 1.02 | locus YEL037C, strain rad23, stronger effect = lower value 1.02 | locus YEL061C, strain CIN8 (second series), stronger effect = lower value 1.03 | locus YER015W, strain faa2, stronger effect = lower value 1.02 | locus YER016W, strain bim1, stronger effect = lower value 1.03 | locus YER110C, stronger effect = lower value 0.978 | locus YER111C, strain swi4, stronger effect = lower value 1.02 | locus YER155C, strain BEM2 (second series), stronger effect = lower value 0.989 | locus YER155C, strain BEM2, stronger effect = lower value 0.999 | locus YER167W, strain BCK2, stronger effect = lower value 1.01 | locus YFR010W, strain ubp6, stronger effect = lower value 1.05 | locus YGL078C, strain dbp3, stronger effect = lower value 1.03 | locus YGL086W, strain mad1, stronger effect = lower value 1.02 | locus YGL167C, strain pmr1, stronger effect = lower value 1.01 | locus YGL173C, strain kem1, stronger effect = lower value 1.04 | locus YGL227W, strain vid30, stronger effect = lower value 1.03 | locus YGL240W, strain doc1, stronger effect = lower value 1.01 | locus YGL248W, strain PDE1, stronger effect = lower value 1.02 | locus YGL253W, strain hxk2, stronger effect = lower value 1.03 | locus YGR135W, strain pre9, stronger effect = lower value 1.08 | locus YGR252W, strain gcn5, stronger effect = lower value 1.09 | locus YHR013C, strain ard1, stronger effect = lower value 1.02 | locus YHR027C, strain rpn1, stronger effect = lower value 1.04 | locus YHR030C, strain SLT2, stronger effect = lower value 0.929 | locus YHR079C, strain IRE1 (second series), stronger effect = lower value 0.982 | locus YHR079C, strain IRE1, stronger effect = lower value 0.961 | locus YHR094C, strain hxt1, stronger effect = lower value 0.985 | locus YHR129C, strain ARP1, stronger effect = lower value 1 | locus YHR142W, strain chs7, stronger effect = lower value 1 | locus YHR200W, strain rpn10, stronger effect = lower value 1.01 | locus YIL066C, strain RNR3, stronger effect = lower value 0.965 | locus YIL073C, strain SPO22, stronger effect = lower value 0.984 | locus YIL125W, strain kgd1, stronger effect = lower value 0.976 | locus YIR030C, strain dcg1, stronger effect = lower value 0.995 | locus YJL092W, strain hpr5, stronger effect = lower value 1.03 | locus YJL095W, strain BCK1 (second series), stronger effect = lower value 1.03 | locus YJL095W, strain BCK1, stronger effect = lower value 1.06 and 0.951 | locus YJL115W, strain asf1, stronger effect = lower value 1.03 | locus YJL129C, strain trk1, stronger effect = lower value 0.995 | locus YJL134W, strain LCB3, stronger effect = lower value 1 | locus YJL154C, strain vps35, stronger effect = lower value 1.03 | locus YJL164C, strain tpk1, stronger effect = lower value 0.988 | locus YJL166W, strain qcr8, stronger effect = lower value 0.982 | locus YJL168C, strain set2, stronger effect = lower value 1 | locus YJL187C, strain SWE1 (second series), stronger effect = lower value 1.03 | locus YJL187C, strain SWE1, stronger effect = lower value 1.02 | locus YJR066W, strain TOR1, stronger effect = lower value 0.931 | locus YJR075W, strain HOC1, stronger effect = lower value 1.03 | locus YKL009W, strain mrt4, stronger effect = lower value 0.956 | locus YKL068W, stronger effect = lower value 0.975 | locus YKL085W, strain MDH1 (second series), stronger effect = lower value 0.977 | locus YKL085W, strain MDH1, stronger effect = lower value 0.977 | locus YKL160W, strain elf1, stronger effect = lower value 0.995 | locus YKR001C, strain vps1, stronger effect = lower value 0.993 | locus YKR026C, strain gcn3, stronger effect = lower value 1.03 | locus YKR091W, strain srl3, stronger effect = lower value 1.03 | locus YLL001W, strain dnm1, stronger effect = lower value 0.988 | locus YLL026W, stronger effect = lower value 1.03 | locus YLL041C, strain sdh2, stronger effect = lower value 1.02 | locus YLR027C, strain aat2, stronger effect = lower value 0.992 | locus YLR039C, strain RIC1, stronger effect = lower value 1.05 | locus YLR058C, strain SHM2, stronger effect = lower value 1 | locus YLR102C, strain apc9, stronger effect = lower value 0.995 | locus YLR113W, strain HOG1, stronger effect = lower value 0.902 | locus YLR221C, strain rsa3, stronger effect = lower value 1.03 | locus YLR258W, strain gsy2, stronger effect = lower value 1.03 | locus YLR262C, strain YPT6 (second series), stronger effect = lower value 0.978 | locus YLR268W, strain sec22, stronger effect = lower value 0.975 | locus YLR320W, strain mms22, stronger effect = lower value 1.03 | locus YLR330W, strain CHS5, stronger effect = lower value 1 | locus YLR342W, strain FKS1 (second series), stronger effect = lower value 1.04 | locus YLR342W, strain FKS1, stronger effect = lower value 1.03 | locus YLR357W, strain rsc2, stronger effect = lower value 1.01 | locus YLR370C, strain arc18, stronger effect = lower value 1.02 | locus YLR371W, strain rom2, stronger effect = lower value 1.02 | locus YLR384C, strain iki3, stronger effect = lower value 1.03 | locus YLR418C, strain cdc73, stronger effect = lower value 0.98 | locus YML016C, strain PPZ1, stronger effect = lower value 0.999 | locus YML032C, strain rad52, stronger effect = lower value 0.976 | locus YML120C, strain ndi1, stronger effect = lower value 0.984 | locus YML124C, strain tub3, stronger effect = lower value 1 | locus YMR058W, strain fet3, stronger effect = lower value 1.04 | locus YMR078C, strain ctf18, stronger effect = lower value 0.987 | locus YMR125W, strain sto1, stronger effect = lower value 1.05 | locus YMR129W, stronger effect = lower value 1.02 | locus YMR205C, strain PFK2, stronger effect = lower value 0.958 | locus YMR223W, strain ubp8, stronger effect = lower value 0.986 | locus YMR231W, strain pep5, stronger effect = lower value 1.04 | locus YMR307W, strain GAS1, stronger effect = lower value 0.912 | locus YNL067W, strain RPL9B, stronger effect = lower value 1.04 | locus YNL071W, strain lat1, stronger effect = lower value 0.928 | locus YNL153C, strain GIM3, stronger effect = lower value 1.02 | locus YNL183C, strain NPR1, stronger effect = lower value 0.918 | locus YNL209W, strain ssb2, stronger effect = lower value 1.03 | locus YNL233W, strain BNI4, stronger effect = lower value 1.02 | locus YNL248C, strain rpa49, stronger effect = lower value 1.03 | locus YNL250W, strain rad50, stronger effect = lower value 0.989 | locus YNL271C, strain bni1, stronger effect = lower value 1 | locus YNL298W, strain CLA4, stronger effect = lower value 1 | locus YNL307C, strain MCK1, stronger effect = lower value 0.996 | locus YNL322C, strain KRE1 (second series), stronger effect = lower value 0.984 | locus YNR049C, strain mso1, stronger effect = lower value 1.03 | locus YNR052C, strain pop2, stronger effect = lower value 1.02 | locus YOL006C, strain TOP1, stronger effect = lower value 1.02 | locus YOL012C, strain htz1 1.3 | locus YOL147C, strain pex11, stronger effect = lower value 1 | locus YOR001W, strain rrp6, stronger effect = lower value 1.02 | locus YOR061W, strain CKA2, stronger effect = lower value 0.971 | locus YOR069W, strain VPS5, stronger effect = lower value 1.01 | locus YOR070C, strain gyp1, stronger effect = lower value 1 | locus YOR080W, strain dia2, stronger effect = lower value 1.04 | locus YOR083W, strain WHI5, stronger effect = lower value 0.976 | locus YOR106W, strain vam3, stronger effect = lower value 0.986 | locus YOR136W, strain idh2, stronger effect = lower value 1.01 | locus YOR144C, strain elg1, stronger effect = lower value 0.995 | locus YOR184W, strain ser1, stronger effect = lower value 0.928 | locus YOR231W, strain MKK1, stronger effect = lower value 0.917 | locus YOR265W, strain rbl2, stronger effect = lower value 1.04 | locus YOR270C, strain vph1, stronger effect = lower value 0.963 | locus YOR290C, strain snf2, stronger effect = lower value 0.946 | locus YOR316C, strain cot1, stronger effect = lower value 0.997 | locus YPL051W, strain arl3, stronger effect = lower value 0.996 | locus YPL078C, strain atp4, stronger effect = lower value 0.976 | locus YPL106C, strain sse1, stronger effect = lower value 1.01 | locus YPL240C, strain hsp82, stronger effect = lower value 1.02 | locus YPL256C, strain CLN2, stronger effect = lower value 0.95 | locus YPR119W, strain clb2, stronger effect = lower value 1 | locus YPR141C, strain kar3, stronger effect = lower value 0.993 | locus YPR163C, strain tif3, stronger effect = lower value 1.01 | locus YPR167C, strain met16, stronger effect = lower value 0.996 | strain wtn01, stronger effect = lower value 0.958
active: locus YDR392W, strain spt3, stronger effect = lower value 0.562
